Where “and” joins values, the source holds several entries; their conditions need not be identical. Equal values may be shown once. Records with an inconclusive call do not appear. Some structures have more than one record in an assay (separate samples or runs), and their calls can disagree. Calls of active or inactive are those of the source. Unless noted, the call rests on the fitted dose curve.
Columns and labels:
[1] = Nuclear factor erythroid 2-related factor 2/antioxidant responsive element (Nrf2/ARE) small molecule agonists: qHTS cell viability counter screen in human keratinocytes (AID 1919968; active means well fitted curve in the direction sought with a large enough effect in the repeat runs; an effect the other way counts as inactive or inconclusive; further: nearly all actives have a fitted effect of over 55% in size)
How it was run: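 Cytotoxicity was multiplexed with the Nrf2/ARE luciferase assay in the same wells. Stably transfected HaCaT keratinocytes were treated with test compounds for 23 h at 37 C. Cell viability was then measured by CellTiter-Fluor fluorescence.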

[2] = Nuclear factor erythroid 2-related factor 2/antioxidant responsive element (Nrf2/ARE) small molecule agonists: luciferase reporter gene qHTS assay in human keratinocytes (AID 1919969); further: nearly all actives have a fitted effect of over 35% in size; further: potency means the concentration at half of the fitted maximal effect
[3] = target: Gonadotropin-releasing hormone receptor (Homo sapiens) (UniProt P30968); assay: Human gonadotropin-releasing hormone receptor (GnRHR) small molecule agonists, calcium flux assay in GnRHR-HEK293 cells (AID 1920063); further: nearly all actives have a fitted effect of over 35% in size
How it was run: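 Agonist activity was measured as intracellular calcium flux in HEK293 cells engineered to stably express human GnRHR. After dye loading for 1 hour at 37 C, compounds in DMSO were added and fluorescence was followed for 3 minutes.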

[4] = target: KiSS-1 receptor (Homo sapiens) (UniProt Q969F8); assay: Human kisspeptin (KISS1R) small molecule agonists, calcium flux assay in KISS1R-HEK293 cells (AID 1920064; active means well fitted curve in the direction sought with a large enough effect in the repeat runs; an effect the other way counts as inactive or inconclusive)
How it was run: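 Agonist activity is monitored as intracellular calcium rise in engineered HEK293 cells carrying human KISS1R. Cells are dye-loaded for 1 h at 37 C before compound addition, and fluorescence is recorded for 3 min.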

[5] = G protein-coupled receptor (GPCR) small molecule agonists, calcium flux assay: HEK293 wild type cell line counter screen (AID 1920065)
How it was run: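 Seed cells, incubate 18 h (37 C, 5% CO2); add calcium dye, 1 h at 37 C; pin-transfer compounds, ATP control or DMSO; read fluorescence 480/540 nm each second for 3 min.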

[6] = p53 small molecule agonists, cell-based qHTS assay with human liver microsomes: qHTS cell viability counter screen (AID 1963579); further: nearly all actives have a fitted effect of over 45% in size
How it was run: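 Cytotoxicity counter screen: p53RE-bla, 4,000 cells/well; 5 h settle, 37 C/5% CO2; cpd + HLM 0.5 mg/mL + NADPH 0.5 mg/mL (final); 16 h, 37 C; CellTiter-Glo, 30 min RT, luminescence.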

[7] = p53 small molecule agonists, cell-based qHTS assay with rat liver microsomes: qHTS cell viability counter screen (AID 1963580); further: nearly all actives have a fitted effect of over 45% in size
How it was run: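 After the beta-lactamase ratio was read, CellTiter-Glo was added to the same wells and luminescence measured at 30 min; cells had been treated 16 h at 37 C with compounds, rat liver microsomes and NADPH (0.5 mg/mL final each).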

[8] = p53 small molecule agonists, cell-based qHTS assay: qHTS cell viability counter screen (AID 1963581); further: nearly all actives have a fitted effect of over 45% in size
How it was run: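 Viability was counter-screened in parallel with the p53 agonist reporter by measuring intracellular ATP luminescence in the same HCT-116 p53RE-bla wells after 16 h compound treatment at 37 C.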

[9] = target: 5-hydroxytryptamine receptor 2A (Homo sapiens) (UniProt P28223); assay: 5-hydroxytryptamine receptor 2A (HTR2A) small molecule antagonists, cell-based qHTS assay (AID 1963586); further: nearly all actives have a fitted effect of over 45% in size
How it was run: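 CHO cells stably expressing human HTR2A were plated for 18 h at 37 C, then loaded with calcium dye for 1 h. Compounds were preincubated 5 min at room temperature before DOI (4 nM solution) was added. Kinetic fluorescence was read for 3 min.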

[10] = target: 5-hydroxytryptamine receptor 2A (Homo sapiens) (UniProt P28223); assay: 5-hydroxytryptamine receptor 2A (HTR2A) small molecule agonists, cell-based qHTS assay (AID 1963587); further: nearly all actives have a fitted effect of over 30% in size; further: potency means the concentration at half of the fitted maximal effect
How it was run: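 CHO cells stably expressing human HTR2A, plated 18 h, loaded with calcium dye 1 h at 37 C. Agonist mode: compounds added and intracellular calcium fluorescence recorded kinetically for 2 min at 1 sec intervals.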

[11] = target: Muscarinic acetylcholine receptor M1 (Homo sapiens) (UniProt P11229); assay: Cholinergic receptor muscarinic 1 (CHRM1) small molecule antagonists, cell-based qHTS assay (AID 1963588); further: nearly all actives have a fitted effect of over 40% in size
How it was run: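 Compounds were tested at 15 concentrations in three independent runs. Dye-loaded CHRM1-CHO cells were exposed 5 min at room temperature before stimulation by acetylcholine added at 50nM. Intracellular calcium was read kinetically on FDSS for 3 min.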

[12] = target: Muscarinic acetylcholine receptor M1 (Homo sapiens) (UniProt P11229); assay: Cholinergic receptor muscarinic 1 (CHRM1) small molecule agonists, cell-based qHTS assay (AID 1963589); further: nearly all actives have a fitted effect of over 35% in size
How it was run: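 Cells were plated and incubated 18 h at 37 C/5% CO2, loaded with calcium dye for 1 h at 37 C, then treated with compounds in DMSO. Fluorescence was recorded kinetically at 1 sec intervals.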

[13] = cAMP Responsive Elements (CRE) small molecule agonists, cell-based qHTS assay (AID 1963590)
How it was run: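 Cells carrying a CRE-driven beta-lactamase reporter (HEK 293T) are seeded, incubated overnight (18 h), and treated with test compounds for 3 h at 37 C; reporter activity is then detected with a FRET substrate after 2 h at room temperature.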

[14] = cAMP Responsive Elements (CRE) small molecule antagonists, cell-based qHTS assay (AID 1963591; active means well fitted inhibition curve with a large enough effect in the signal ratio in the repeat runs, not every such curve was filed as active; the % refers to the signal ratio)
How it was run: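 Cells (CRE-bla HEK 293T, DMEM with 10% dialyzed FBS and 25 mM HEPES) are seeded and incubated 18 h. Compounds are added with NKH477 agonist at 0.25 uM final for 3 h, then FRET substrate for 2 h.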

[15] = target: Beta-2 adrenergic receptor (Homo sapiens) (UniProt P07550); assay: Adrenergic beta2 receptor (ADRB2) small molecule antagonists, cell-based qHTS assay (AID 1963592); further: series mostly up to about 92 µM; nearly all actives have a fitted effect of over 50% in size
How it was run: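 Assay format: CHO-ADRB2 cells, 18-20hr seeding at 37C/5% CO2, then compound plus 1nM isoproterenol agonist mix for 0.5hr RT. Homogeneous time-resolved fluorescence cAMP detection after 1hr, expressed as 665/615 nm ratio.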

[16] = target: Beta-2 adrenergic receptor (Homo sapiens) (UniProt P07550); assay: Adrenergic beta2 receptor (ADRB2) small molecule agonists, cell-based qHTS assay (AID 1963593);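 further: CHO cells stably overexpressing human ADRB2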
How it was run: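 CHO cells stably over-expressing ADRB2 were plated overnight at 37C, then dosed with compounds plus a stimulation mix containing 100uM IBMX and 25uM Ro-20-1724 for 0.5hr at room temperature. cAMP was measured by HTRF competition, 1hr.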

[17] = target: D(2) dopamine receptor (Homo sapiens) (UniProt P14416); assay: Dopamine D2 receptor (DRD2) small molecule agonists, cell-based qHTS assay (AID 1963594); further: nearly all actives have a fitted effect of over 35% in size
How it was run: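 HEK293 cells stably expressing human DRD2, pre-treated with PDE inhibitor Ro20-1724 (0.1 mM final) and compound 10 min at room temperature, then stimulated with NKH477 (200nM […]) for 30 min. cAMP read by HTRF (665/620 nm).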

[18] = target: D(2) dopamine receptor (Homo sapiens) (UniProt P14416); assay: Dopamine D2 receptor (DRD2) small molecule antagonists, cell-based qHTS assay (AID 1963595; active means well fitted inhibition curve with a large enough effect in the signal ratio in the repeat runs, with a control signal flat; the % refers to the signal ratio)
How it was run: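 HEK293 cells stably expressing DRD2, preincubated with 0.1 mM Ro20-1724 and compounds 10 min, were stimulated with 200 nM NKH477 plus 12 nM quinpirole for 30 min at room temperature; cAMP measured by HTRF (665/620 nm).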

[19] = p53 small molecule agonists, cell-based qHTS assay (AID 1963582; active means well fitted activation curve with a large enough effect in the signal ratio in the repeat runs, not every such curve was filed as active; the % refers to the signal ratio)
How it was run: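 Cells carrying a p53-responsive bla reporter are treated with test compounds for 16 h at 37 C; beta-lactamase activity is then detected with LiveBLAzer B/G FRET substrate after 2 h at room temperature.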

Measured: Potency

Sequence of Gonadotropin-releasing hormone receptor (Homo sapiens) (P30968 whole entry, looked up): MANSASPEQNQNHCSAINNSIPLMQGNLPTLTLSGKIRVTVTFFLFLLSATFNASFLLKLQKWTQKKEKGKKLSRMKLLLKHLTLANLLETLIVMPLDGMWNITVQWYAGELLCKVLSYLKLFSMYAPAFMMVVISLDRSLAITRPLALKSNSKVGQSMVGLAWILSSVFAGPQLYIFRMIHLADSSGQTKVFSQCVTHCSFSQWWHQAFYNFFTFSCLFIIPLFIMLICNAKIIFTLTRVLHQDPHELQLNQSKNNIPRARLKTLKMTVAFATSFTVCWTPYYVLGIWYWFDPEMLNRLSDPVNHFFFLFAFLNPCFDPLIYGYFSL
Sequence of 5-hydroxytryptamine receptor 2A (Homo sapiens) (P28223 whole entry, looked up): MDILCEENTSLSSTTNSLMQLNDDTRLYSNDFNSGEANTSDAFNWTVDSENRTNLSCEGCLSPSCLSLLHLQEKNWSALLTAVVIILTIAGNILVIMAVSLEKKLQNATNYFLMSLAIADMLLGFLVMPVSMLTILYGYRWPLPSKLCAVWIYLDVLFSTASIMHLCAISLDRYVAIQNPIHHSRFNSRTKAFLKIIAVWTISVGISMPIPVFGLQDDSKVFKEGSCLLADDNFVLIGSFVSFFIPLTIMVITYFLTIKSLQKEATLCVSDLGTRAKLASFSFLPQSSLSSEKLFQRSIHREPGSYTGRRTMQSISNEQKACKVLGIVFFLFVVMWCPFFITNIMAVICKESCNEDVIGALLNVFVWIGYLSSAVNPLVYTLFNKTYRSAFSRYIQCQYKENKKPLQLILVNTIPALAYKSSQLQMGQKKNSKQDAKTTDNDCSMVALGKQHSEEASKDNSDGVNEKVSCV
Sequence of Beta-2 adrenergic receptor (Homo sapiens) (P07550 whole entry, looked up): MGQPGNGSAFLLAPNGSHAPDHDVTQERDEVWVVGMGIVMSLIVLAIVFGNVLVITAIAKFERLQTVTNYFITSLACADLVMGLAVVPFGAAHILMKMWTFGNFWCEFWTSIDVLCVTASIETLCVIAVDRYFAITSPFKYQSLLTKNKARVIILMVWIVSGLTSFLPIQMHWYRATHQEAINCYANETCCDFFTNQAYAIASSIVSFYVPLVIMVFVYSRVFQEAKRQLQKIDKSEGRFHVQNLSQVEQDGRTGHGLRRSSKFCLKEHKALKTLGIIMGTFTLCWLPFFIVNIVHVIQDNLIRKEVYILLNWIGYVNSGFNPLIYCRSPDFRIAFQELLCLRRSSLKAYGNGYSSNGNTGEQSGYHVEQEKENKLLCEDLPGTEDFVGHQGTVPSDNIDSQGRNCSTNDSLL
Sequence of D(2) dopamine receptor (Homo sapiens) (P14416 whole entry, looked up): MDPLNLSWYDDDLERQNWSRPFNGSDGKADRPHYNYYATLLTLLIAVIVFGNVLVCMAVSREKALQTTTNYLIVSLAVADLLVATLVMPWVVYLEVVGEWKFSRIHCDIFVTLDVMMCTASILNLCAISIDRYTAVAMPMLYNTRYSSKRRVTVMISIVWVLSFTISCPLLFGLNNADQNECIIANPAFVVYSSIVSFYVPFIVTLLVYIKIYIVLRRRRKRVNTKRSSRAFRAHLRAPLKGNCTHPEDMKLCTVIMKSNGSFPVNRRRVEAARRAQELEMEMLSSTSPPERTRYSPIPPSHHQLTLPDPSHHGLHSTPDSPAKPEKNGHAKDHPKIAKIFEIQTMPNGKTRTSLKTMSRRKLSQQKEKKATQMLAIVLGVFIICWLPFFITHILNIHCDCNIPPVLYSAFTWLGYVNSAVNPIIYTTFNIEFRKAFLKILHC
Sequence of Muscarinic acetylcholine receptor M1 (Homo sapiens) (P11229 whole entry, looked up): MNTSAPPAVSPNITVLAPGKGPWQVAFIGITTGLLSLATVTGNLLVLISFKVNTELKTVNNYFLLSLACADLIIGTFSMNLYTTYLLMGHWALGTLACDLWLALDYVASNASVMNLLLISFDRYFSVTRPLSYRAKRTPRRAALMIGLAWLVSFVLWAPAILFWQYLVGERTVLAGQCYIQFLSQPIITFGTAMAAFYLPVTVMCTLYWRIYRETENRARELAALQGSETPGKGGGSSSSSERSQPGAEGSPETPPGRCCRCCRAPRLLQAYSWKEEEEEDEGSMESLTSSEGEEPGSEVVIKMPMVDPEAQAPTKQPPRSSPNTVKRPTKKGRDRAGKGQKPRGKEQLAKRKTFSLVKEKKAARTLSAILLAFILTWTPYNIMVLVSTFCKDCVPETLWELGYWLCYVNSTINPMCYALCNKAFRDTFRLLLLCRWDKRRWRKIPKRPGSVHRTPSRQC
Sequence of KiSS-1 receptor (Homo sapiens) (Q969F8 whole entry, looked up): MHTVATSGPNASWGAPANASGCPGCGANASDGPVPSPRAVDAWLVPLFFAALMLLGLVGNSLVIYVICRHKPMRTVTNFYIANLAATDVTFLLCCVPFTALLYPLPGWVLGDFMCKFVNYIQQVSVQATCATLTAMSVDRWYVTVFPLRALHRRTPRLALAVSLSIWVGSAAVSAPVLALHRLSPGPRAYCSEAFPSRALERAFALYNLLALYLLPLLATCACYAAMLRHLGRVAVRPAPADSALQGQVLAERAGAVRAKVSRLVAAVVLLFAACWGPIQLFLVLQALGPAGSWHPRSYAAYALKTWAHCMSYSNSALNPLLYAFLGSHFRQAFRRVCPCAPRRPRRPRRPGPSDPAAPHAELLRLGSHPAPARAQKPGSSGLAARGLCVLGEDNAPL

CCOC(=O)c1ccccc1N
not listed: [17] | [18] | [19]
inactive: all other assays above

O=C(NC(=O)c1c(F)cccc1F)Nc1ccc(Cl)cc1
not listed: [19]
inactive: all other assays above

N#Cc1cccnc1
not listed: [16] | [19]
inactive: all other assays above

CCCC[n+]1ccccc1C
not listed: [19]
inactive: all other assays above

CC1C=[C-]C=C1.[C-]#[O+].[C-]#[O+].[C-]#[O+].[Mn]
not listed: [17] | [19]
inactive: all other assays above

COP(=S)(OC)Oc1ccc([N+](=O)[O-])cc1
not listed: [9] | [12] | [16]
inactive: all other assays above

Clc1cccc(Cl)c1Cl
not listed: [19]
inactive: all other assays above

COc1ccc(N)cc1N
active: [2] 25.1 µM and 33 µM
22.6 µM (active) and inactive: [10]
not listed: [13] | [15] | [19]
inactive: all other assays above

CCOP(=S)(OCC)SCSC(C)(C)C
not listed: [11] | [13] | [16]
inactive: all other assays above

CCCCN(CCCC)SN(C)C(=O)Oc1cccc2c1OC(C)(C)C2
active: [2] 24.7 µM and 54.5 µM
not listed: [13] | [17] | [19]
inactive: all other assays above

CCOP(=S)(OCC)SCn1c(=O)oc2cc(Cl)ccc21
active: [2] 32.9 µM and 61.1 µM
not listed: [13] | [14] | [16]
inactive: all other assays above

Clc1ccccc1-c1nnc(-c2ccccc2Cl)nn1
active: [2] 19.2 µM and 5.43 µM
not listed: [18] | [19]
inactive: all other assays above

CCCCn1cc[n+](C)c1C
not listed: [13] | [19]
inactive: all other assays above

O=[N+]([O-])/N=C1\NCCN1Cc1ccc(Cl)nc1
not listed: [11] | [19]
inactive: all other assays above

CCNc1nc(NC(C)C)nc(SC)n1
not listed: [13] | [16] | [19]
inactive: all other assays above

O=C/C(Cl)=C(/Cl)C(=O)O
active: [2] 68.5 µM and 68.6 µM
not listed: [12] | [19]
inactive: all other assays above
